Biological target: T1, GST-Nv-NF-kB (Ser allele) (Nematostella vectensis, UniProt A7UNT2 2-411)
T1 sequence: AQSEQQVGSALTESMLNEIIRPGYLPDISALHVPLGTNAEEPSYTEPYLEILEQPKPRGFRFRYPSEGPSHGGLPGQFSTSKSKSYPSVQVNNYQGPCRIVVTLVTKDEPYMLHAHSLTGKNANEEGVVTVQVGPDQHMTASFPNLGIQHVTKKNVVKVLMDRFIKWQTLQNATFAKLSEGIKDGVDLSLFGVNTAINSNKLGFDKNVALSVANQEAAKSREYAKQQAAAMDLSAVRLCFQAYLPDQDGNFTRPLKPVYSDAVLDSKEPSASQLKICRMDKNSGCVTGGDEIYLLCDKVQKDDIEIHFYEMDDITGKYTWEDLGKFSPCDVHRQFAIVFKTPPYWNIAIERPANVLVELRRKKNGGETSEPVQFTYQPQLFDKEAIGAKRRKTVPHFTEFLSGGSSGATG
Experiment: protein-binding microarray (PBM); PBM: ~300 nM protein, 6 mM HEPES pH 7.8, 80 mM KCl, 0.5 mM EDTA, 0.5 mM EGTA, 6% glycerol, 35 ng/ul poly-dIdC, 1% milk, 1 h, room temperature; Ap Aiptasia and Nv Nematostella (sea anemones) / Co Capsaspora / Aq Amphimedon (sponge) / Dm Drosophila / Hu human; RHD is the Rel homology domain; high values mean tight binding
Details: dsDNA, one strand shown

Sequence | binding signal [z-score]
CCGATTAACATCAGTGTCCCGTTTGATGTTAATCGGGTCTTGATTCGCTTGACGCTGCTG | 1.48
CCGATTAACATCAGGATATCCCCTGATGTTAATCGGGTCTTGATTCGCTTGACGCTGCTG | 6.27
CCGATTAACATCAGGGTAATTTATGATGTTAATCGGGTCTTGATTCGCTTGACGCTGCTG | 6
CCGATTAACATCAAACCACCCCCTGATGTTAATCGGGTCTTGATTCGCTTGACGCTGCTG | 3.66
CCGATTAACATCACCCCCCCCCCTGATGTTAATCGGGTCTTGATTCGCTTGACGCTGCTG | 5.24
CCGATTAACATCAAAAAAACCCTTGATGTTAATCGGGTCTTGATTCGCTTGACGCTGCTG | 5.27
CCGATTAACATCACATTGGGAAATGATGTTAATCGGGTCTTGATTCGCTTGACGCTGCTG | 1.58
CCGATTAACATCAGATTTACCGCTGATGTTAATCGGGTCTTGATTCGCTTGACGCTGCTG | 1.31
CCGATTAACATCAAAACACCCCTTGATGTTAATCGGGTCTTGATTCGCTTGACGCTGCTG | 2.64
CCGATTAACATCAGGGCATGCCCTGATGTTAATCGGGTCTTGATTCGCTTGACGCTGCTG | 1.33
CCGATTAACATCATCCCCCCCCATGATGTTAATCGGGTCTTGATTCGCTTGACGCTGCTG | 4
CCGATTAACATCAAGGGGGGGATTGATGTTAATCGGGTCTTGATTCGCTTGACGCTGCTG | 6.32
CCGATTAACATCAGAAGACCCCCTGATGTTAATCGGGTCTTGATTCGCTTGACGCTGCTG | 3.72
CCGATTAACATCAACACTCCCCCTGATGTTAATCGGGTCTTGATTCGCTTGACGCTGCTG | 5.61
CCGATTAACATCAGGGGACTTCATGATGTTAATCGGGTCTTGATTCGCTTGACGCTGCTG | 6.12
CCGATTAACATCAGCCCCCCCCATGATGTTAATCGGGTCTTGATTCGCTTGACGCTGCTG | 2.7
CCGATTAACATCATACTTCCCCATGATGTTAATCGGGTCTTGATTCGCTTGACGCTGCTG | 6.52
CCGATTAACATCAGGGCTCCCCCTGATGTTAATCGGGTCTTGATTCGCTTGACGCTGCTG | 5.09
CCGATTAACATCACGGGAATGCCTGATGTTAATCGGGTCTTGATTCGCTTGACGCTGCTG | 1.33
CCGATTAACATCAACTCCCCCCATGATGTTAATCGGGTCTTGATTCGCTTGACGCTGCTG | 4.05
CCGATTAACATCAAGGGGGATACTGATGTTAATCGGGTCTTGATTCGCTTGACGCTGCTG | 5.52
CCGATTAACATCAGAAGTCCCCCTGATGTTAATCGGGTCTTGATTCGCTTGACGCTGCTG | 6.47
CCGATTAACATCAGGAAATACCCTGATGTTAATCGGGTCTTGATTCGCTTGACGCTGCTG | 6.46
CCGATTAACATCAGGAACCCCCCTGATGTTAATCGGGTCTTGATTCGCTTGACGCTGCTG | 5.44
CCGATTAACATCAGGGGGAACACTGATGTTAATCGGGTCTTGATTCGCTTGACGCTGCTG | 6.37
